The full list was thinned out, with hits kept by preference.
Pf Dd2 growth = inhibitors of Plasmodium falciparum Dd2 growth. Potency, µM (top dose mostly 28.9 µM), without a hit: top-dose activity, negative = inhibition, most hits filed as inhibitors. 120,000 tested, 4.3% active. AID 1347417. P. falciparum Dd2 growth, SYBR Green, 72 h; active means well fitted inhibition curve with a large enough effect;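 further: plate controls were DMSO vehicle for no effect and reference drug for full effect; nearly all actives have a fitted effect of over 65% in size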
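Infected erythrocytes (Dd2, 0.3% parasitemia, 2.5% hematocrit final) are added to compound in RPMI-1640/Albumax II medium, grown 72 h at 37C in low oxygen, then lysed with saponin/Triton-X containing SYBR Green and read by fluorescence.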
The depositor's hits bear a star; i = inactive; [ ] = remark or other dose. Potency means the concentration at half of the fitted maximal effect.

SMILES	Pf Dd2 growth
COc1cc(=O)n2c(c1C(=O)Nc1cccc(F)c1C)CCCC2	17%
O=S(=O)(NC[C@H]1C[C@@H]2CCN1C[C@@H]2CN1CCCCC1)c1ccccc1	-5%[44.1 µM]
Cc1cccc(NC(=O)c2cc3c(N4CCSCC4)nc(C)cn3n2)c1	-14%
COc1cc(CNC(=O)c2nc3nc(-c4ccccc4)c(Cl)cc3n2C)cc(OC)c1	8.9µM*
O=C(NCc1ccco1)c1ccc(CN2C(=O)NC3(CCS(=O)(=O)CC3)C2=O)cc1	-14%
COc1ccc(CCNC(=O)c2cnn(-c3cccc(C)c3)c2C2CCN(C(=O)OC(C)(C)C)CC2)cc1OC	11µM*
CCCN1C(=O)C(CC(=O)N2CCCC2)Sc2ncccc21 (stereo unspecified)	1%
COc1ccc(-c2ccc3c(N)c(C(=O)Nc4cccc(C)c4)sc3n2)cc1	-13%
O=C(Nc1cnc(-c2ccc(Cl)cc2)nc1)c1ccccc1F	-22%
O=C(O)CCn1ncc2cc(OCC3CCN(C(=O)CCC(F)(F)F)CC3)ccc21	i
O=C(NC1C[C@H]2CC[C@@H](C1)N2C(=O)C1CCOCC1)c1ccc(F)cc1 (stereo partly specified)	-13%
Cc1cc(C)n(CC(=O)N[C@@H]2CN(c3ncccn3)C[C@H]2CN(C)C)n1	6%
CC(C)NC(=O)c1ccc2c(c1)C1(CCN(CC3CC3)C1)CN2Cc1ccccc1 (stereo unspecified)	i
O=C(C1CCCC1)N1CC2(CCCCN2C2COC2)Cc2ccccc21 (stereo unspecified)	21%
CNC(=O)[C@@H]1C[C@H](n2cc(CNC(=O)Nc3cccc(Cl)c3C)nn2)CN1	1%
O=C(C1CCCCC1)N1CCC(OC2CCN(Cc3ccccc3)CC2)CC1	i
c1coc(-c2nc(CNC3CCC4(CCNCC4)CC3)no2)c1	11µM*
Cn1cc(-c2cnc3[nH]cc(CC(=O)Nc4cccc(F)c4)c3c2)cn1	6.3µM*
CCOC(=O)c1cccc(NC(=O)N2CCC(CN3CCc4ccccc4C3)CC2)c1	-14%
CN1c2cc(C(=O)Nc3cc(F)cc(F)c3)ccc2C(=O)N2CCCCCC21 (stereo unspecified)	4.5µM*
CC(C)(C)c1ccc(C(=O)N2CCC(c3nc(C4CCOC4)no3)CC2)cc1 (stereo unspecified)	-14%
COc1ccc(-c2cc([C@H]3CN4CC[C@H]3C[C@@H]4COC(=O)NC3CCCCC3)nc(C)n2)cc1	i
C#C[C@H]1CN2CC[C@H]1C[C@@H]2CNCc1cccc(C#N)c1	14µM*
CC[C@H]1CN2CC[C@H]1C[C@@H]2CNCc1ccc(OC)cc1	8.9µM*
Cc1nc2scc(CC(=O)NCc3ccco3)n2c(=O)c1-c1cc(C)n(-c2ccccc2F)n1	0%
SMILES	Pf Dd2 growth
O=C(Cn1nc2c(cc1=O)CCCC2)NCC1CCC(C(=O)O)CC1 (stereo unspecified)	-2%
C[C@@H](NC(=O)N1CCOC[C@H]1c1ncc(-c2ccc(F)cc2)[nH]1)c1ccccc1	i
O=C(c1ccccc1F)N1CCC2(CC1)C(=NC1CCCCC1)NC(=O)N2c1cccnc1	19%
Cc1ccc(-c2c(C(=O)NCCc3ccc(Cl)cc3)oc(=O)c3ccccc23)cc1	-8%
c1ccc(O[C@H]2COCCN(c3nc4ccccc4s3)C2)cc1	-4%[44.1 µM]
COc1ccc(CC(=O)NCCc2csc(-c3cccc(C)c3)n2)cc1	13µM*
O=C(c1cccc(Cl)c1)N1CCN(C(=O)c2nnn3c2COC(c2ccc(F)cc2)C3)CC1 (stereo unspecified)	-1%
O=C(CC1CCCCN(Cc2ccccc2)C1=O)Nc1ccc(F)cc1F (stereo unspecified)	-3%
CC(C)(C)C(=O)N1CCC(OC2CCN(Cc3ccccc3)CC2)CC1	-1%
COc1ccc(-c2nc(-c3c(C)noc3C)cc3cc(CO)oc23)cn1	19%[44.1 µM]
O=C(c1cccs1)N1CC(c2noc(C3CCCN3CC3CC3)n2)C1 (stereo unspecified)	4µM*
CCc1ccc(C2=C(C)C(N3CCC(C(=O)Nc4cccc(OC)c4)CC3)=NS2(=O)=O)cc1	i
COC(=O)c1cccc(-c2nc(C3CC(=O)N(c4ccc(Cl)cc4)C3)no2)c1 (stereo unspecified)	86%
COc1ccc(S(=O)(=O)NC[C@H]2C[C@@H]3CCN2C[C@@H]3CN2CCc3ccccc32)cc1	11µM*
Cc1nnc2n1C(C)CN(C(=O)COc1ccc(-n3cnnn3)cc1)C2 (stereo unspecified)	-1%
CCCS(=O)(=O)N1CC(c2noc(C3CCCN3CC3CC3)n2)C1 (stereo unspecified)	-16%
c1ccc(Cn2nc(C3CCOC3)nc2-c2ccoc2)cc1 (stereo unspecified)	-2%
CCC(CC)c1cc([C@H]2CN3CC[C@H]2C[C@@H]3CNC(=O)Cc2cccs2)nc(-c2ccncc2)n1	0.71µM*
N#Cc1ccccc1CN1CCCC(C(=O)NCc2ccccc2)CCNC(=O)CC1 (stereo unspecified)	i
Cc1ccc(NC(=O)c2cc(S(=O)(=O)NCCc3ccc(Cl)cc3)ccc2F)cc1	i

Source: PubChem BioAssay
